Pf growth 96h – P. falciparum growth inhibition at 96 hours. P. falciparum luciferase reporter growth, 96 h. Potency, µM (highest dose often 28.7 µM), for the others: at the highest dose activity change, negative = inhibition, hits mostly inhibitors. 320,000 compounds, 6.9% hits. AID 504834; further: potency means the concentration at half of the fitted maximal effect; on the % scale 0 is the no-effect control and ±100 the full control effect
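Readout is luminescence from an integrated firefly luciferase in P. falciparum. Red cells, 2% hematocrit and 0.05% parasitemia final, were cultured with compound through two parasite generations (96 hours) at 37 C, 5% CO2.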
CHX counter – counter-screen hit for Shiga toxin inhibitors, cycloheximide | 300,000 compounds, 12% hits | max response, % | cell reporter, cycloheximide protein synthesis inhibition counterscreen | AID 2314; in the data active means max response mostly above about 13%, no sharp cut-off; inactive means mostly below about 14%; further: read at 38.3 µM for the half of the compounds with a filed dose; 0% is about no effect
AMA1 RON2 block – disrupts binding of P. falciparum AMA1 to RON2 | 360,000 compounds, 0.2% hits | AID 720542 | Potency, µM (titrated, usually from 58.2 µM), for inactives: at the top dose activity change, negative = inhibition, most hits filed as inhibitors | AlphaScreen AMA1-biotinylated RON2 peptide binding;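 further: potency means the concentration at half of the fitted maximal effect; 0% = vehicle wells and -100% = peptide control; nearly all actives have a fitted effect of over 45% in size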
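AMA1 (3D7) with his tag at 25 nM final met compounds first, then biotinylated RON2 peptide at 25 nM; detection used donor plus acceptor beads, 10 µg/mL apiece, read by AlphaScreen after 30 min at room temperature.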
HCV inh – blocks hepatitis C virus. 340,000 compounds, 3.4% hits. Huh7.5.1 HCVcc-Cre infection, luciferase reporter, 44 h. Potency, µM (titrated, usually from 41.8 µM), for inactives: top-dose activity change, negative = inhibition, usual class: inhibitors; further: potency means the concentration at half of the fitted maximal effect; on the % scale 0 is the no-effect control and ±100 the full control effect
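HCVcc-Cre virus at an moi near 0.5 was added right after compound to cells cultured 4 h from seeding (1,000 cells/well). Luciferase activity was determined 44 h later, 15 min after substrate addition at RT.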
Pf growth 48h – P. falciparum growth inhibition at 48 hours (one generation). 310,000 compounds, 5.9% hits. Potency, µM (titrated, usually from 28.7 µM), without a hit: at the top dose activity change, negative = inhibition, hits mostly inhibitors. P. falciparum luciferase growth in erythrocytes, 48 h; further: potency means the concentration at half of the fitted maximal effect; on the % scale 0 is the no-effect control and ±100 the full control effect
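Compounds are pin-transferred into medium, infected erythrocytes (2% hematocrit, 0.1% parasitemia final) are added, and plates sit one parasite generation at 37 C in 5% CO2. Detection reagent is then added and luminescence measured.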
Shiga inhibitor – blocks Shiga toxin action in Vero cells; inhibition, % at 38.7 µM; 290,000 compounds, 9.2% hits; Vero cells, Shiga toxin protein synthesis inhibition reporter; AID 2315; in the data active means inhibition mostly above about 28%, no sharp cut-off; inactive means mostly below about 43%; further: 0% is about no effect
* hit, by the source's call; ? = inconclusive; / = no result given; + = active, no number; [ ] = dose if it differs, or a comment. Only some compounds are listed: those with a hit (about 21% of all), similar ones and a draw of the others. Unless noted, the call rests on the fitted dose curve; in most records, active means well fitted curve in the direction sought with a large enough effect; inconclusive means small, poorly fitted or top-dose-only effect, or another doubt; inactive means no such curve, though single readings can be large; an effect the other way counts as inactive or inconclusive.

SMILES	Pf growth 96h	CHX counter	AMA1 RON2 block	HCV inh	Pf growth 48h	Shiga inhibitor
Fc1ccc(-c2nnc(Cc3ccc(Cl)cc3)o2)cc1	65%	36*	1%	-23%	60%	59*
COc1ccc(CN2CCC(C(=O)Nc3ccc(Oc4ccccc4)nc3)CC2)cc1F	?	8	3%	2.5µM*	?	-9
CC1(C)CC(=NNC(=O)c2n[nH]c3c2CCC3)CC(C)(C)N1	?	-3	82%	2%	16%	-12
CN(C)c1ccc(-c2nnn(Cc3ccccc3Br)n2)cc1	?	17*	-26%	0%	?	27
Cc1ccc(Oc2c(C(N)=O)cc([N+](=O)[O-])cc2[N+](=O)[O-])cc1	?	2	4%[2.32 µM]	3.5µM*	-4%	-2
CCCCC1=CC2=CC(=O)C(C)(OC(=O)CC)C(=O)C2=CN1CCc1ccc(Br)cc1 (stereo unspecified)	?	-4	-10%	-20%	9.3µM*	-2
COCc1c(CCl)cnc(C)c1O	9.3µM*	8.1*	-1%	-7%	-26%	48*
Cc1cc(O)cc2c1C(c1ccc(F)cc1)CC1(CC(C)(C)NC(=S)N1)O2 (stereo unspecified)	30%	-8	19%	22µM*	?	8
O=C(OCc1c(F)cccc1Cl)c1cc([N+](=O)[O-])ccc1N1CCOCC1	7%	/	?	11µM*	?	/
COc1ccc(NC(=O)c2ccccc2NC(=O)CSc2ccc(C)cc2)cc1	38%	6	-7%	?	31%	8
N#CCCN(C(=O)CSc1nc2ccccc2c(=O)[nH]1)c1ccc(F)cc1	/	/	2%	-8%	/	/
Cn1c(NCCCO)nc2c1c(=O)n(Cc1ccccc1F)c(=O)n2C	-14%	-3	-9%	21%	-9%	-1
N#Cc1c(N)c(C#N)c(-c2ccc3c(c2)OCO3)c2c1CCCC2	?	-1	-12%	-12%	?	11
Cc1[nH]c(=O)[nH]c(=O)c1S(=O)(=O)N(CC(C)C)CC(C)C	0%	-1	4%	-3%	10%	17
O=C(NCCCCNC(=O)c1ccc(Br)cc1)c1ccc(Br)cc1	56%	-1	20%	11%	1%	13
O=C(CSc1ncn(-c2ccccc2)n1)Nc1ccc2c(c1)OCCO2	16%	-3	-4%	1%	8%	14
C1=C(c2ccccc2)Nc2ccccc2N=C1c1ccccc1	2%	14	-7%	?	-11%	36*
C/C(=N\NC(=O)c1nn(C)c(C)c1Br)c1ccc(NC(=O)c2ccccc2F)cc1	23%	18*	19%	?	43%	+
CC(C)(CNS(=O)(=O)c1ccc2ccccc2c1)N1CCOCC1	?	/	-22%	42%	-11%	/
O=C(Cn1cc(C(F)(F)F)ccc1=O)Nc1ccccc1	72%	12*	5%	5%	56%	44*
O=C(Nc1ccc(F)c(Cl)c1)c1ccccc1	157%	/	2%	-6%	123%	/
Cc1ccc2[nH]c(CNC(=O)c3ccc(F)cc3)cc2c1	-12%	30	5%	-1%	-6%	20
CCCCC1C2C(=O)N(c3ccc(C)cc3)C(=O)C2ON1c1ccccc1 (stereo unspecified)	0%	35*	7%	-15%	39%	104*
CCOC(=O)C(C(=O)OCC)N(Cc1cc(OC)ccc1OC)C(=O)C1CC(CO[Si](C)(C)C(C)(C)C)=CN1C(=O)OC(C)(C)C (stereo unspecified)	/	23	/	/	/	5
C#C[C@]1(O)CCC2C3CCC4=Cc5oncc5CC4(C)C3CCC21C (stereo partly specified)	/	/	-6%	-20%	/	/
SMILES	Pf growth 96h	CHX counter	AMA1 RON2 block	HCV inh	Pf growth 48h	Shiga inhibitor
Cc1nn(-c2ccccc2)c(C)c1-c1nnc(-c2c(C)nn(-c3ccccc3)c2C)o1	?	1	-3%	?	12µM*	-4
O=C(Nc1cccc2cccnc12)c1cc(F)c(F)cc1Cl	32%	29*	5%	?	49%	/
COc1ccc(C2=NOC(C(=O)NCc3ccco3)C2)cc1 (stereo unspecified)	/	27*	-7%	?	54%	72
COc1ccc(Cn2c(=S)[nH]c3cc(OC)c(OC)cc3c2=O)cc1	?	31*	48%	-2%	38%[5.75 µM]	50
NC(=O)c1ccc(-c2ncc(-c3ccccc3)o2)cc1	?	44*	3%	1%	-70%	85*
COc1ccc2nc(C)cc(N3CCOCC3)c2c1	43%	0	-6%	20%	7%	-11
CCOc1ccc(N2C(=O)CNC2=S)cc1	?	1	67%	8%	-2%	-11
COc1ccc(/C=C(/NC(=O)c2ccccc2OC)C(=O)Nc2ccc(C(=O)O)cc2)cc1	9.3µM*	1	7%	-1%	-9%	-14
CCCCN(C(=O)c1cc2c(s1)CCC2)c1c(N)n(CCCC)c(=O)[nH]c1=O	8%	/	-11%	11µM*	0%	/
O=C(c1cc2ccccc2oc1=O)N(Cc1ccc(F)cc1)C1CCS(=O)(=O)C1 (stereo unspecified)	26%	64*	-6%	10%	8%	130*
CSc1cccc(NC(C)=O)c1	13%	-1	-8%	8%	2%	6
Cc1c(C(=O)N(C)C(C)c2ccccn2)oc2c(F)cccc12 (stereo unspecified)	11%	51*	-3%	16%	0%	75*
C=CCNC(=O)N1CCCC(C(=O)c2cccc(OC(C)C)c2)C1 (stereo unspecified)	?	26*	-7%	-7%	49%	118*
COC(=O)c1cc(C(=O)OC)cc(-n2c(C)cc(C(=O)CC#N)c2C)c1	/	-2	13%	-19%	10µM*	-1
COc1cccc(-c2csc(N3CCN(C(=S)NCC(C)C)CC3)n2)c1	15µM*	1	5%	?	13µM*	16
CCCN1CCN(CCNC(=O)Nc2cc(C)ccc2C)CC1	-24%	-1	5%	4%	3%	-14
COc1ccc(OCC(=O)Nc2ccc(NC(=O)c3ccccc3Cl)c(OC)c2)cc1	-7%	-4	-6%	?	-12%	-23
O=C(COC(=O)c1cncc(Br)c1)NCC12CC3CC(CC(C3)C1)C2	4%	/	-8%	24%	15%	/
CC(C)(C)N(Cc1ccc2c(c1)OCO2)C(=O)/C=C\S(=O)c1ccccc1 (stereo unspecified)	/	/	-10%	11µM*	/	/
O=C(CSc1ccc2nnc(-c3cccc(F)c3)n2n1)NCc1ccco1	6.6µM*	-2	-10%	?	?	-8
CC(C)(C)CN1CCC(Oc2cccc(C(=O)N3CCNC(=O)C3(C)C)c2)CC1	12µM*	-2	-6%	-6%	11%	24
